Measurements taken from PubChem BioAssay AID588689 (Southern Research Specialized Biocontainment Screening …, 2011).
The campaign covered roughly 340,000 compounds. About 1,000 (0.29%) were called active. Rule as the data show it: inconclusive = inhibition above about 29% without an active follow-up result; inactive = below that. A selection follows. Entries with a potency or affinity are not part of this list.

Biological target: Genome polyprotein (Dengue virus type 2 (strain 16681-PDK53)) (UniProt P29991)
Sequence (P29991 whole entry, looked up): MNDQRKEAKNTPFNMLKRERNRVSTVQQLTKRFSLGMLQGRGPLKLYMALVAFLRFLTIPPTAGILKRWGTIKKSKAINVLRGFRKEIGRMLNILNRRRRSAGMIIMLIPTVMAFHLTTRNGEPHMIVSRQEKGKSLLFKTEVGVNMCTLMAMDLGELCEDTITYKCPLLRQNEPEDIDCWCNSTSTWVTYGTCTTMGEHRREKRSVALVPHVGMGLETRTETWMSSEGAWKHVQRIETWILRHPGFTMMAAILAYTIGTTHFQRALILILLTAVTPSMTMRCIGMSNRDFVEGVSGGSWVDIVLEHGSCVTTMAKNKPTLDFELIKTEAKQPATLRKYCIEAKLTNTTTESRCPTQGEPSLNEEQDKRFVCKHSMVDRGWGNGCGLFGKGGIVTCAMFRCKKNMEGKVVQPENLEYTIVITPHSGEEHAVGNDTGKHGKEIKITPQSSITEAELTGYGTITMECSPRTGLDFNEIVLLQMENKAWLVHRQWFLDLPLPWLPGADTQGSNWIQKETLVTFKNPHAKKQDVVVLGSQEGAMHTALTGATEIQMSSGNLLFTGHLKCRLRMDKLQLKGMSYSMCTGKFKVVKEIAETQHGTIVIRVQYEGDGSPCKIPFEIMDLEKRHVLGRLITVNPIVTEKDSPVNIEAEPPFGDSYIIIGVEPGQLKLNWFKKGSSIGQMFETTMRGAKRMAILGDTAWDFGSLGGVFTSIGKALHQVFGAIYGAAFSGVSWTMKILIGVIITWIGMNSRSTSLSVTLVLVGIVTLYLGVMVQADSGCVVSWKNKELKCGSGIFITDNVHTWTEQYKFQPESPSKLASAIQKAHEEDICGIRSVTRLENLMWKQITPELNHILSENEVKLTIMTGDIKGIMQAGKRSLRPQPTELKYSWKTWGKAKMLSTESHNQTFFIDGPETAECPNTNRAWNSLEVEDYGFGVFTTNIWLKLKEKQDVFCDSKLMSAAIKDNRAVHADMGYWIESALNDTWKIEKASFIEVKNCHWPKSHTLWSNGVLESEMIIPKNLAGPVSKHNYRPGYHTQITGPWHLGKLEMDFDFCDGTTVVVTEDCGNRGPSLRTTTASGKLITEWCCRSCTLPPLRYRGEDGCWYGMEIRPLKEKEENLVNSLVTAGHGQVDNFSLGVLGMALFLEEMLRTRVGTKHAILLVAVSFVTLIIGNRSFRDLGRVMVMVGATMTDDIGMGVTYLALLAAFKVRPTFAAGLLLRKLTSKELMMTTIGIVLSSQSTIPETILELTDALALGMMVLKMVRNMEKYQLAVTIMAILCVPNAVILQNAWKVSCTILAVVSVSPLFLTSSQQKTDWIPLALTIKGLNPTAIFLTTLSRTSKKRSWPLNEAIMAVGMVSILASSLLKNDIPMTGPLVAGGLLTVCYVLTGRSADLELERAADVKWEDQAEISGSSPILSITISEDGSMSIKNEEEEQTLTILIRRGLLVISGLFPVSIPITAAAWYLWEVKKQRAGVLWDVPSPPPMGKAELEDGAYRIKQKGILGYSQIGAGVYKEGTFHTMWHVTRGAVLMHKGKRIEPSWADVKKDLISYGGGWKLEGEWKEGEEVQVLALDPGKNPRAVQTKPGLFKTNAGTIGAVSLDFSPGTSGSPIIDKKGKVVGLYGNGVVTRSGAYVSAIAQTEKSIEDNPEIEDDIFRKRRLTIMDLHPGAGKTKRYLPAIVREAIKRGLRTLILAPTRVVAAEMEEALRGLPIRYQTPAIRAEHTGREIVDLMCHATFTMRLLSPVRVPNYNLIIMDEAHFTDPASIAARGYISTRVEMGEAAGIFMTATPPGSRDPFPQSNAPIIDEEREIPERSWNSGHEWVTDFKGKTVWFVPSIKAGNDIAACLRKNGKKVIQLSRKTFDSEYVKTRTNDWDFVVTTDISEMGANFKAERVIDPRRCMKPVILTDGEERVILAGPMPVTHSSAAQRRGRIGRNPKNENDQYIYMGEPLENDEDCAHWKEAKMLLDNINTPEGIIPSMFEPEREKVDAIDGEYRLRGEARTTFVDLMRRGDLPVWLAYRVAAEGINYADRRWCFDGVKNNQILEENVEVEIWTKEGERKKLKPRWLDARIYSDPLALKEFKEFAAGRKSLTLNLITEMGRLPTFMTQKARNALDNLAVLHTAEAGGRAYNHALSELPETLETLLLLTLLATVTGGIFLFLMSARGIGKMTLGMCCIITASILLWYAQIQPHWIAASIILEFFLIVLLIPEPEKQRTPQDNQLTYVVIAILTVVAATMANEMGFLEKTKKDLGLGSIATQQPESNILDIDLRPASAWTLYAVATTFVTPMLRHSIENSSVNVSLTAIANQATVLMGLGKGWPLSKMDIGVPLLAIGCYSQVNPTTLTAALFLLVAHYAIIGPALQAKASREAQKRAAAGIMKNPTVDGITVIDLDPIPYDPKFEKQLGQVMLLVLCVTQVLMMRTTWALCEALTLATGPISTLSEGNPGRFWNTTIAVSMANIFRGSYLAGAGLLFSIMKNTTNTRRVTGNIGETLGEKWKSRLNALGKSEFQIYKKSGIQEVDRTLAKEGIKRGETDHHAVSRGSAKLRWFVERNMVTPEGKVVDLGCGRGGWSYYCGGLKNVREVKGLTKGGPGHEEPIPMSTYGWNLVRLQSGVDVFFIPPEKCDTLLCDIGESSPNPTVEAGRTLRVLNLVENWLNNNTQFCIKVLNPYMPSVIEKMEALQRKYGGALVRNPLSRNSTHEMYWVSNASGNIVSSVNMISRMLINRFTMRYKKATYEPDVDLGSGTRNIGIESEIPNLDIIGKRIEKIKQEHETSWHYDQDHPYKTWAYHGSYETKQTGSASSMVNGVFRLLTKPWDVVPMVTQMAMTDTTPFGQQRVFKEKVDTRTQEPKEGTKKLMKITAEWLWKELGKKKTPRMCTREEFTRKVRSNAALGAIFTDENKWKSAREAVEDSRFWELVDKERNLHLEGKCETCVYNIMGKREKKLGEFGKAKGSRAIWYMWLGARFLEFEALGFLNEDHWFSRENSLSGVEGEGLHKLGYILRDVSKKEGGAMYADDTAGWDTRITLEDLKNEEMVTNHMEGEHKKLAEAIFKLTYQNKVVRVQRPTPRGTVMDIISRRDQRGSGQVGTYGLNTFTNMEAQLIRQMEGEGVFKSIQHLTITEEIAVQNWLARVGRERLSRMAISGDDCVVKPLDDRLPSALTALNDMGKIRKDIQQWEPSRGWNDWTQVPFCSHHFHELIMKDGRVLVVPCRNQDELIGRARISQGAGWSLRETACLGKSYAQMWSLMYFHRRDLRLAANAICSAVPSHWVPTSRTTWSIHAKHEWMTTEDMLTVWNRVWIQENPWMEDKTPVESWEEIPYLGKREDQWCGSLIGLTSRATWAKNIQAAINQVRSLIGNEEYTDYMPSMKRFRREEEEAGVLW
Experiment: flavivirus cap methylation enzyme inhibition – biochemical, confirmation dose response, primary screen (AID 588689)
Settings: Dengue-2 NS5 methyltransferase capping enzyme assay, at 25 µM, stronger effect = higher value
[1] = measured here: pilot screen replicate inhibition

Row | SMILES | inhibition | inhibition [1] [%]
1 | COc1cc2c(cc1OC)C(c1ccccc1F)NCC2 (centres undefined) | -3.4% (inactive) | –
2 | O=C(CN1CCC(NC(=O)c2ccccc2Cl)CC1)NCc1ccccc1 | -1.62% (inactive) | –
3 | COc1ccc(CNC(=O)C(C)N2CCN(S(=O)(=O)c3ccccc3F)CC2)cc1 (centres undefined) | -2.2% (inactive) | –
4 | C=CCOc1ccc(/C=C2/C(=O)ON=C2C)cc1OC | 28.1% (inactive) | –
5 | COc1cc(/C=C2/C(=O)ON=C2c2ccccc2)ccc1O | -8.45% (inactive) | –
6 | CCOc1cc(/C=C2/C(=O)ON=C2C)ccc1O | -24.5% (inactive) | –
7 | CCOc1cc(/C=C2\C(=O)ON=C2C)ccc1OCc1ccccc1 | -8.01% (inactive) | –
8 | CCCOc1ccc(/C=C2/C(=O)ON=C2C)cc1Cl | 12.4% (inactive) | –
9 | CCOc1cc(/C=C2/C(=O)ON=C2C)ccc1OCc1ccc(F)cc1 | 24.8% (inactive) | –
10 | CCOc1ccc(Cl)cc1/C=C1/C(=O)ON=C1C | 20.2% (inactive) | –
11 | COc1ccc(/C=C2/C(=O)ON=C2c2ccccc2)cc1OC | -17.6% (inactive) | –
12 | NC(=O)c1ccc(NC(=O)c2cccc(Oc3ccccc3)c2)cc1 | -7.28% (inactive) | –
13 | CCn1c(CC(=O)Nc2ccccc2)nnc1SCc1nc2ccccc2c(=O)[nH]1 | -0.79% (inactive) | –
14 | Nc1ncnc2c1ncn2[C@@H]1O[C@H](CNC(=O)[C@H](N)Cc2cscn2)[C@@H](O)[C@H]1O | -4.56% (inactive) | –
15 | NC(=O)c1cc([N+](=O)[O-])ccc1NCc1cccc(N)c1 | -0.8% (inactive) | –
16 | COC(=O)Cn1c(=NC(=O)c2ccc(Cl)s2)sc2cc(C)ccc21 | 4.02% (inactive) | –
17 | O=C(NC(=S)NCc1ccccc1)c1ccccc1[N+](=O)[O-] | -9.35% (inactive) | –
18 | O=C(NCCc1ccccc1)C(=O)Nc1ccc2c(c1)OCCO2 | -12.2% (inactive) | –
19 | O=C(c1ccc(Cl)c(Cl)c1)N1CCN(c2ccccn2)CC1 | -2.38% (inactive) | –
20 | COCCN(C(=O)CSc1nnc(-c2ccccc2F)n1N)c1c(N)n(Cc2ccccc2)c(=O)[nH]c1=O | 11.2% (inactive) | –
21 | CCOc1ccc(OCCCC(=O)NCCOc2ccccc2OC)cc1 | -5.46% (inactive) | –
22 | Cc1cccc(OCC(=O)NC(=S)Nc2ccc(S(=O)(=O)NC3CCCCC3)cc2)c1 | 0% (inactive) | –

Row | SMILES | inhibition | inhibition [1] [%]
23 | CN1CCc2nc(SC(C(=O)O)c3ccccc3)c(C#N)c(-c3cccs3)c2C1 (centres undefined) | 23.2% (inactive) | –
24 | CC(C)(C)C(=O)CSc1nc2c(c(-c3cccs3)c1C#N)CCC2 | -8.9% (inactive) | –
25 | Cc1ccc(CNC(=O)CCS(=O)(=O)c2ccc(Br)cc2)cc1 | -2.71% (inactive) | –
26 | Cc1nc2ccccc2c(=O)n1NC(=O)c1ccc(C(C)(C)C)cc1 | -7.84% (inactive) | –
27 | O=C(O)CC(NC(=O)C12CC3CC(CC(C3)C1)C2)c1cccc([N+](=O)[O-])c1 (centres undefined) | 4.1% (inactive) | –
28 | CCN=C1S/C(=C\c2ccc(-c3cccc(C(=O)O)c3)o2)C(=O)N1CC | 0.91% (inactive) | –
29 | O=C(O)c1cccc(-c2ccc(/C=C3/SC(=Nc4ccccc4)N(Cc4cccnc4)C3=O)o2)c1 | 3.26% (inactive) | –
30 | COc1ccc(C(=O)CN2C(=O)NC3(CCCc4ccccc43)C2=O)cc1 (centres undefined) | -6.6% (inactive) | –
31 | O=C(O)Cn1c(CC(=O)N2CCCC2)nc2ccccc21 | 2.7% (inactive) | –
32 | CC1=C(C#N)C(=O)NC(=O)/C1=C\c1ccc(-c2ccc(C)cc2[N+](=O)[O-])o1 | 23.7% (inactive) | –
33 | O=C(O)/C(=C\c1ccc(-c2ccccc2[N+](=O)[O-])o1)c1ccccc1 | 25.4% (inactive) | –
34 | N#C/C(=C/c1ccc(-c2ccccc2[N+](=O)[O-])o1)C(N)=O | -17.5% (inactive) | –
35 | O=[N+]([O-])c1ccccc1-c1ccc(/C=N/n2cnnc2)o1 | 1.62% (inactive) | –
36 | CCOC(=O)c1cc(-c2ccc(/C=C3/C(=O)NC(=O)C(C#N)=C3C)o2)ccc1Cl | 44.5% (inactive) | –
37 | N#C/C(=C\c1ccc(-c2ccccc2[N+](=O)[O-])o1)C(N)=O | -6.96% (inactive) | –
38 | CCN1C(=O)[C@H]2[C@@H](c3ccc(C)cc3)N3C(=O)N(c4cccc(Cl)c4)C(=O)[C@@]3(Cc3ccccc3)[C@H]2C1=O | 0% (inactive) | –
39 | NC(=O)CSc1oc(-c2ccc(F)cc2)nc1S(=O)(=O)c1ccccc1 | -9.82% (inactive) | –
40 | Cc1ccccc1NC(=O)C1CCC(=O)N1 (centres undefined) | -6.11% (inactive) | –
41 | O=C(CNC(=O)c1cccc(S(=O)(=O)N2CCc3ccccc32)c1)Nc1ccccc1Br | 2.25% (inactive) | –
42 | O=C(O)c1cc(N/N=C/c2ccncc2)ccc1Cl | -3.81% (inactive) | –
43 | CSc1ccc(/C=N/Nc2ccc(Cl)c(C(=O)O)c2)cc1 | -1.45% (inactive) | –
44 | COC(=O)C1SCC2C(=O)N(Cc3ccc(F)cc3)CC(=O)N21 (centres undefined) | -5.39% (inactive) | –

Row | SMILES | inhibition | inhibition [1] [%]
45 | Cn1c(SCC(=O)Nc2ccc3nc(SCC(=O)N4CCCC4)sc3c2)nnc1-c1ccc(N)cc1 | 9.65% (inactive) | –
46 | O=c1c2ccccc2nc(SCc2cc([N+](=O)[O-])cc3c2OCOC3)n1-c1ccccc1 | -2.94% (inactive) | –
47 | COc1ccc(OC)c(NC(=O)Nc2cccnc2)c1 | 1.62% (inactive) | –
48 | Cc1cc(C)c(NC(=O)CN2C(=O)NC3(CCCCC3)C2=O)c(Cl)c1 | -4.81% (inactive) | –
49 | CCCCn1nc(NS(=O)(=O)c2cccc3nonc23)c2cc3cccc(C)c3nc21 | 27.8% (inactive) | –
50 | CCCn1nc(NS(=O)(=O)c2cccc3nonc23)c2cc3ccccc3nc21 | 0.45% (inactive) | –
51 | COc1ccc(S(=O)(=O)NCC2CCCN(C(=O)CSC)C2)cc1 (centres undefined) | -2.61% (inactive) | 0.01
52 | C=CCN(C(=O)Cc1cccs1)c1nc(-c2ccc(S(C)(=O)=O)cc2)cs1 | -10.3% (inactive) | –
53 | Cc1[nH][nH]c(=O)c1C(c1ccc(-c2cccc(C(=O)O)c2)o1)c1c(C)[nH][nH]c1=O | 21.1% (inactive) | –
54 | Cc1[nH][nH]c(=O)c1C(c1ccc(-c2ccccc2C(=O)O)o1)c1c(C)[nH][nH]c1=O | 39% (inactive) | –
55 | Cc1cc(S(=O)(=O)N2CCCOC2CNC(=O)C(=O)NCCc2ccco2)ccc1F (centres undefined) | 0.64% (inactive) | –
56 | COc1ccccc1OCCNC(=O)C(CCSC)NS(=O)(=O)c1ccccc1F (centres undefined) | -7.2% (inactive) | –
57 | CC(Oc1ccccc1)C(=O)NNS(=O)(=O)c1ccc([N+](=O)[O-])cc1 (centres undefined) | -1.92% (inactive) | –
58 | COc1ccc(-n2c(SCC(=O)Nc3cc(C)on3)nc3ccc(O)cc3c2=O)cc1OC | -6.42% (inactive) | –
59 | O=C1NC(=S)N/C1=C/c1cccc([N+](=O)[O-])c1 | 1.48% (inactive) | –
60 | O=[N+]([O-])c1cccc(/C=N/N=C\c2ccccc2)c1 | -0.78% (inactive) | –
61 | O=C(O)c1cc(NCc2c(F)cccc2Cl)ccc1N1CCOCC1 | -2.05% (inactive) | –
62 | NS(=O)(=O)c1ccc(NCc2c(F)cccc2Cl)cc1 | 4.17% (inactive) | –
63 | CN1CCC(=NNC(=O)c2ccco2)CC1 | 17.7% (inactive) | –
64 | Cc1ccccc1C(=O)NC(=S)Nc1ccc2[nH]c(=O)[nH]c2c1 | -1.8% (inactive) | –
65 | C[C@H](CO)N1C[C@H](C)[C@@H](CN(C)S(=O)(=O)c2ccc(F)cc2)Oc2ccc(NS(=O)(=O)c3ccccc3)cc2C1=O | 0.4% (inactive) | –
66 | Cc1c(N=c2scc(-c3ccccc3)n2C)c(=O)n(-c2ccccc2)n1C | -7.91% (inactive) | –

Row | SMILES | inhibition | inhibition [1] [%]
67 | CCC(C)C1=CC(=Nc2c(C)n(C)n(-c3ccccc3)c2=O)C=C(C(C)CC)C1=O (centres undefined) | 4.41% (inactive) | –
68 | Cc1c(N=C2C(=O)Nc3ccccc32)c(=O)n(-c2ccccc2)n1C | 2.78% (inactive) | –
69 | CC1=CC(=Nc2c(C)n(C)n(-c3ccccc3)c2=O)C=C(C)C1=O | 2.89% (inactive) | –
70 | CCC1CCCCN1C(=O)COc1ccc(S(=O)(=O)N2CCOCC2)cc1Cl (centres undefined) | -7.51% (inactive) | –
71 | CCOC(=O)c1c(-c2ccccc2)oc2ccc(OCC(=O)O)cc12 | -1.55% (inactive) | –
72 | CC1CCCCC1NC(=O)c1nnc(Cc2ccc(Cl)cc2)o1 (centres undefined) | -2.17% (inactive) | –
73 | Cc1cc(-n2c(C)cc(C(=O)CSc3nncn3C(C)C)c2C)no1 | -1.44% (inactive) | –
74 | COC(=O)c1ccc([C@H](NC(=O)c2ccco2)[C@]2(C)C[C@H]2C2CCCCC2)cc1 | -7.21% (inactive) | –
75 | COc1ccc(C(=O)c2ccc(N3CCN(C(=O)c4ccc(F)cc4)CC3)c(F)c2)cc1Br | 4.82% (inactive) | –
76 | O=C1Oc2ccccc2C(=O)/C1=C\N1CCN(c2ccccc2)CC1 | -8.28% (inactive) | –
77 | Cc1ccccc1/C=C1\Oc2ccccc2C1=O | 1.3% (inactive) | –
78 | Cc1cc(C(=O)NNC(=O)c2c(-c3c(Cl)cccc3Cl)noc2C)no1 | 0% (inactive) | –
79 | CCc1ccc(OCC(O)CN2CCN(c3ccc(OC)cc3)CC2)cc1 (centres undefined) | -3.27% (inactive) | –
80 | CC(C)(C)C(=O)Nc1ccc(C(=O)Nc2cccc(Oc3ccc(C(=O)O)c(C(=O)O)c3)c2)cc1 | 9.79% (inactive) | -1.52
81 | O=C(c1ccccc1)c1ccc(Oc2ccc(C(=O)O)c(C(=O)O)c2)cc1 | 2.64% (inactive) | -1.5
82 | COc1cc(-c2nc3ccccn3c2/N=C/c2ccc(F)cc2)ccc1O | -1.47% (inactive) | –
83 | O=C(c1ccc2c3c(cccc13)CC2)C1CCCN(Cc2ccncc2)C1 (centres undefined) | -3.47% (inactive) | –
84 | O=C(c1ccc2c3c(cccc13)CC2)C1CCCN(Cc2cccnc2)C1 (centres undefined) | -8.53% (inactive) | –
85 | O=C(NCCO)C(=O)NCC(c1cccs1)S(=O)(=O)c1ccc(F)cc1 (centres undefined) | 0% (inactive) | –
86 | CC(C)C[C@@H](CNC(=O)OC(C)(C)C)NC(=O)c1nc[nH]c1C(=O)N[C@@H](CC(C)C)C(=O)CNC[C@H](CC(C)C)NC(=O)c1nc[nH]c1C(=O)N[C@@H](Cc1c[nH]c2ccccc12)C(=O)OC(C)(C)C | -7.03% (inactive) | –
